Our source for the Potency values is PubChem BioAssay (NCATS).

Results filed as inconclusive are left out. Where a call stands in place of a potency, no number is given. The source made the active and inactive calls. The call rests on the fitted dose curve; in most records, active means well fitted cell-killing curve with a large enough effect; inconclusive means small, poorly fitted or top-dose-only effect; inactive means flat fitted curve, though single readings scatter.

The assay is described as follows: Cell Viability - Renal Proximal Tubule (AID 545). Further: nearly all actives have a fitted effect of over 40% in size. The settings on record: renal proximal tubule cells viability, primary cells of rat origin; series mostly up to 91.7 µM. An excerpt: NIH Chemical Genomics Center [NCGC]
NIH Molecular Libraries Screening Centers Network [MLSCN]
National Institutes of Environmental Health Sciences [NIEHS]
National Toxicology Program [NTP]
We have developed a 1536-well cell-based assay for quantitative high throughput screening (qHTS) against a number of cell lines to determine in vitro cytotoxicity of small molecules. This particular assay uses the renal proximal tubule cells which are derived from normal kidney cells freshly isolated from rat.
NCGC Assay Protocol Summary:
The CellTiter-Glo luminescent cell viability assay (Promega) is a homogeneous method to measure the number of viable cells in culture. The end point readout of this assay is based on quantitation of intracellular ATP, an indicator of metabolic activity, using the luciferase reaction. Luciferase catalyzes the oxidation of beetle Luciferin to oxyluciferin and light in the presence of ATP. The luminescent signal is proportional to amount of ATP present.
Using the CellTiter-Glo luminescent cell viability assay, the amount of cellular ATP was measured in the renal proximal tubule cells with complete culture medium following compound treatment for 40 hours. The assay was performed in opaque white Kalypsys 1536-well plates. In the screen, tamoxifen and doxorubicin were used as positive controls. Library compounds were measured for their ability to cause acute toxicity in the cell line, as reflected by a decrease in intracellular ATP levels, in a concentration-dependent manner. […] AC50 values were determined from concentration-response data modeled with the standard Hill equation.
qHTS protocol for CellTiter Glo renal proximal tubule cell assay
[Step] [Parameter] [Value] [Description]
1. Reagent; 5 uL; 1000 renal proximal tubule cells/well
2. Time; 5 hr; 37 °C incubation
4. Controls; 23 nL; Tamoxifen 0.34 uM to 100 uM & Doxorubicin 0.02 nM to 100 uM
5. Time; 40 hr; 37 °C incubation
6. Reagent; 5 uL; CellTiter Glo reagent
7. Time; 20 min; Room Temperature
8. Detection; Luminescence; Viewlux plate reader
Keywords: cell viability, cytotoxicity, renal proximal tubule cells, luminescence, NTPHTS, NTPHTS_NCGC, NIEHS, EPA, DSSTox, MLSMR, MLSCN, NIH Roadmap, qHTS, NCGC
Consider `NC(=O)NC(N)=O`, for which the Potency entry was “inactive”.

Take `COC(=O)c1ccccc1`: the Potency result is “inactive”.

As for `O=CNc1ccccc1`, the Potency entry was “inactive”.

With `O=[N+]([O-])c1ccc(NCCO)c(OCCO)c1`, the Potency result is “inactive”.

As to `Cc1ccccc1C#N`, the Potency result was “inactive”.

As to `CNc1ccccc1`, the Potency result was “inactive”.

With `CCCCC(CC)COCC1CO1` (stereo not given), the Potency entry is “inactive”.

For the molecule `OC1CCCC1`, the Potency entry is “inactive”.

As for `Nc1nc(CC(=O)O)cs1`, the Potency entry is “inactive”.

`Cc1cc(C(=O)O)ccc1[N+](=O)[O-]`: the Potency result was “inactive”.

For `OC(CCl)CCl`, the Potency entry is “inactive”.

Turning to `Clc1ccccn1`, the Potency result was “inactive”.

On to `C=Cc1ccc(C=C)cc1`, for which the Potency entry is “inactive”.

Take `C(=C/c1ccccc1)/c1ccccc1`: the Potency result is “inactive”.

For `C/C(C=O)=C/c1ccccc1`, the Potency entry is “inactive”.

For the molecule `Cc1cccc(C)c1[N+](=O)[O-]`, the Potency entry was “inactive”.

Take `O=C(O)CCSSCCC(=O)O`: the Potency result was “inactive”.

As for `O=C1OC(=O)c2c(Br)c(Br)c(Br)c(Br)c21`, the Potency result is “inactive”.

As to `CC(C)Nc1ccccc1`, the Potency result is “inactive”.

In the case of `CC(C)CO`, the Potency result is “inactive”.

Turning to `FC(F)(F)c1ccccc1Cl`, the Potency entry was “inactive”.

As to `CC(O)COC(C)(C)C` (stereo not given), the Potency entry is “inactive”.

For `Cc1ccc(C)o1`, the Potency result was “inactive”.

Turning to `C=CC(=O)OCCCC`, the Potency entry is “inactive”.

`Cc1ccc(N(C)C)cc1`: the Potency entry is “inactive”.

Regarding `CCCCCCCN`, the Potency entry is “inactive”.

Take `CCCC(C)CO` (stereo not given): the Potency entry is “inactive”.

For `CCCCOCCOCCSC#N`, the Potency entry is “inactive”.

For the molecule `CC(=O)c1ccccc1[N+](=O)[O-]`, the Potency entry was “inactive”.

`CC(C)=C1CCC(C)CC1=O` (stereo not given): the Potency entry was “inactive”.

On to `CCCC(Cl)CCCC(Cl)CCC(Cl)CCC(Cl)CCC(Cl)CCCC(Cl)CCC` (stereo not given), for which the Potency entry is “inactive”.

Consider `CC(C)c1ccccc1`, for which the Potency result was “inactive”.

For `Cc1c(N)cccc1N`, the Potency result is “inactive”.

For the molecule `C=CC(=O)NC(C)C`, the Potency result was “inactive”.

As to `NC(=O)/N=N/C(N)=O`, the Potency result is “inactive”.

Turning to `O=[N+]([O-])c1ccc2nc[nH]c2c1`, the Potency result was “inactive”.

With `CC(C)(C)OCC1CO1` (stereo not given), the Potency entry was “inactive”.

For `CC(=O)Nc1cccc(N)c1`, the Potency entry was “inactive”.

As to `C=C(C)C(=O)OCC(C)O` (stereo not given), the Potency result was “inactive”.

Regarding `CCN(CC)c1cccc(O)c1`, the Potency result is “inactive”.
